# Inconclusive results are not listed. Active and inactive are the calls of the source. Calls follow the shape of the full dose curve.
# Assay: qHTS for Inhibitors of Cell Surface uPA Generation: Wild-type Protective Antigen (WT-PrAg) Counterscreen for Cherry-picked Compounds; as to activity (protection): 0% is about no effect
# Details: cells, WT protective antigen toxicity counterscreen; series mostly up to 115 µM; activity (protection): at the top concentration
# Potency is read from the fitted curve at half-maximal effect.
SMILES,activity (protection),Potency
COc1ccc(-c2sc3ccccc3c2C#CCO)cc1,-1.9% (inactive),
COC(=O)[C@@]1(Cc2ccc(F)cc2)[C@H]2c3cc(C(=O)N(C)C)n(Cc4c(CO)[nH]cc(C)c4=O)c3C[C@H]2CN1C(=O)c1ccccc1,1.06% (inactive),
O=C(O)C(Nc1nc(C(F)(F)F)nc2ccccc12)c1ccccc1 (stereo not given),1.14% (inactive),
NC(=O)CC[C@H](NC(=O)c1ccc(F)cc1)C(=O)OCC(=O)Nc1c(F)c(F)c(F)c(F)c1F,-0.726% (inactive),
S=C(Nc1ccccc1Cl)N1CCCC(c2ccccc2)=N1,,16.5 µM (active)
C=CC1=C(C(=O)O)N2C(=O)[C@@H](NC(=O)/C(=N\O)c3csc(N)n3)[C@H]2SC1 (stereo in doubt),0.487% (inactive),
COc1ccc(-n2nnnc2SCC(=O)Nc2nnc(C)s2)cc1,-0.427% (inactive),
O=C(O)CNC(=S)N(Cc1ccccc1)Cc1cccnc1,-0.77% (inactive),
O=C(Nc1cccc(-c2nn[nH]n2)c1)c1ccc(Cl)s1,-1.91% (inactive),
CCO[C@H]1OC(C(=O)N2CCCCCCC2)=C[C@@H](c2ccc(C(F)(F)F)cc2)[C@@H]1CCCO,-1.81% (inactive),
Cc1nc2nc(C)c(NS(=O)(=O)c3ccc(Cl)cc3)c(=O)n2[nH]1,2.63% (inactive),
Cc1oc(-c2ccccc2F)nc1CS(=O)(=O)CC(=O)NC1CCCC(C)C1C (stereo not given),0.318% (inactive),
CCOC(=O)C1CCN(S(=O)(=O)c2c[nH]c(=O)[nH]c2=O)CC1,-0.301% (inactive),
CCC(C)NC(=O)c1ccc2nc(-c3ccc(OC)c(OC)c3)c(-c3ccc(OC)c(OC)c3)nc2c1 (stereo not given),-2.18% (inactive),
COc1ccc([C@H]2[C@H](C(=O)OC(C)(C)C)N3N=Cc4ccccc4C3C23C(=O)c2ccccc2C3=O)cc1OC (stereo not given in full),-2.24% (inactive),
COc1ccc(C(=O)CC(=O)C(=O)Nc2ccccc2)cc1,-2.05% (inactive),
CCOc1cc(C)c(S(=O)(=O)N2CCCCC2)cc1C,-1.61% (inactive),
COc1ccc(/C=C/C(=O)Nc2ccccc2Cl)cc1S(=O)(=O)N1CCOCC1,-0.626% (inactive),
COc1ccc(C2=C/C(=C\c3ccccc3OC(C)=O)C(=O)O2)cc1,-1.93% (inactive),
CCCCn1c(N)c(N(CCC(C)C)C(=O)c2sc3nc4n(c(=O)c3c2C)CCC4)c(=O)[nH]c1=O,4.42% (inactive),

SMILES,activity (protection),Potency
O=C(COC(=O)c1ccc2ncsc2c1)NCc1cccc(Cl)c1,-0.608% (inactive),
OC(COc1ccc(Br)cc1)CN1CCN(c2ccccc2)CC1 (stereo not given),-0.779% (inactive),
Cc1cccc(-c2nc(CS(=O)CC(=O)NCc3cccs3)c(C)o2)c1 (stereo not given),-1.45% (inactive),
Fc1ccc(CNc2ccccn2)cc1,-1.09% (inactive),
COc1cc(NC(=S)NCCc2ccc(S(N)(=O)=O)cc2)c(OC)cc1Cl,7.74% (inactive),
COc1cc(N/C(N)=N/c2nc(C)cc(C)n2)cc(OC)c1,-2.15% (inactive),
CCN(CC)S(=O)(=O)c1ccc(NC(=S)Nc2ccc(F)cc2)cc1,-1.28% (inactive),
N#CCC(=O)N/N=C/c1ccc(OCC(=O)Nc2ccc(F)cc2)cc1,1.33% (inactive),
COc1ccc([C@H]2CC(=O)C=C(c3ccc(CNC(=O)OC(C)(C)C)cc3)C2)cc1,-1.05% (inactive),
COc1ccc(N(C(C)C(=O)NN=C2CCCC2)S(C)(=O)=O)cc1 (stereo not given),0.768% (inactive),
COc1ccc(/C(N)=N/OC(=O)Cc2ccccc2OC)cc1,0.289% (inactive),
COC(=O)COc1cc2ccccc2cc1C(=O)Nc1ccccc1,-0.212% (inactive),
CCNC(=S)NNC(=O)c1ccncc1,-1.28% (inactive),
COc1ccc(C)cc1NC(=O)NNC(=O)C1CCC(C(C)(C)C)CC1 (stereo not given),-2.37% (inactive),
COCCCN1CC23C=CC(O2)C(C(=O)O)C3C1=O (stereo not given),-0.168% (inactive),
CCOCCCn1c(SCC(=O)Nc2cc(OC)ccc2OC)nc2ccccc2c1=O,-2.4% (inactive),
O=C(O)CCCC(=O)NCCCCc1ccccc1,-0.427% (inactive),
CN(C)S(=O)(=O)c1ccc(NC(=O)COC(=O)CC2CC3CCC2C3)cc1 (stereo not given),0.767% (inactive),
COc1ccc(C2=Nc3ccccc3C2(O)CCN2C(=O)c3ccccc3C2=O)cc1 (stereo not given),-1.2% (inactive),
O=C(c1cc2cc([N+](=O)[O-])ccc2s1)N1CCOCC1,-1.68% (inactive),
